Assay outcomes deposited in PubChem BioAssay by several laboratories.
An excerpt weighted towards active compounds, which were near 5.7% of everything screened.
FAS TE block = FAS thioesterase (human) inhibition | P49327 | recombinant FAS-TE, OMFH fluorogenic substrate, fluorescence endpoint | AID 602261 | inhibition, % at 15 µM | 0.67% of 360,000 active;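 active = compounds whose normalised, plate-corrected inhibition of enzyme fluorescence in the single-dose primary screen is 50% or more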
Myeloid diff 2 = promotes myeloid progenitor differentiation; ER-HoxA9 myeloid progenitors, lysozyme-GFP differentiation, flow cytometry; calls only at 10 µM; 1% of 360,000 active; AID 624256;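 active = normalized GFP-positive differentiation at or above the plate's own cutoff, the solvent-only control mean plus 3 SD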;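 also: cells exposed to compound for four days before flow analysis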
rCAG binder = r(CAG) repeat RNA binding | TO-PRO-1 dye displacement fluorescence | inhibition, % at 3 µM | 1.3% of 370,000 active;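 active = inhibition above the plate cutoff, the mean of all test compounds on that plate plus 3 SD, cut at about 35% in these data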;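 also: higher means more dye released from RNA so lower well fluorescence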
GRIN3A LBD mod = NR3A (human) ligand-binding domain modulation. NR3A LBD differential scanning fluorimetry, Tm shift; 0% = protein alone, 100% = glycine-bound protein. Tm shift relative to glycine control, % at 25 µM. 2.5% of 340,000 active. AID 1259313;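 active = melting temperature shift of at least 10% of the positive control shift, at one fixed dose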
MPTP block = blocks calcium-induced mitochondrial swelling; isolated mouse mitochondria, Ca2+ swelling absorbance, 30 min; 1.4% of 360,000 active; AID 602449; inhibition, % at 10 µM;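 active = inhibition of 50% or more, scaled per plate between neutral and stimulator controls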
MPTP counter = Rhodamine 123 counter-screen of mitochondrial pore hits. shares compounds with MPTP block. isolated mitochondria, membrane potential, Rhodamine 123 fluorescence. inhibition, % at 10 µM. 78% of 5,000 active. AID 624504; in the data active = inhibition above about 22%
rCAG bind conf = r(CAG) RNA repeat binding, confirmation; shares compounds with rCAG binder; TO-PRO-1 dye displacement fluorescence; inhibition, % at 3 µM; 70% of 4,300 active;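 active = inhibition above a per-plate cutoff, the mean inhibition of sample wells plus 3 SD, cut at about 35% in these data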;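 also: loss of TO-PRO-1 fluorescence as compound displaces dye from 1x1 AA loop RNA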
dCAG dye counter = counter-screen for rCAG RNA binders: DNA CAG dye complex inhibitors | shares compounds with rCAG binder | d(CAG) DNA oligo TO-PRO-1 dye displacement, fluorescence | inhibition, % at 3 µM | 94% of 4,300 active;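 active = inhibition above its plate's cutoff, the mean test-well inhibition plus 3 SD, cut at about 4.8% in these data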;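 also: hits displace the dye from DNA and so lower well fluorescence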
dCAG dye DR = disrupts DNA CAG TO-PRO-1 complex in dose response | shares compounds with rCAG binder | DNA CAG/GTC duplex TO-PRO-1 dye displacement fluorescence | IC50, µM | 20% of 250 active | AID 686960; in the data active = IC50 below about 10 µM
Large screens that a line does not name were inactive (follow-up assays come after a bar, where shown).

COC(=O)N1C[C@H](OCc2ccccc2)[C@H]2C[C@@H]1c1ccccc1O2	none (no result: FAS TE block, Myeloid diff 2, GRIN3A LBD mod, MPTP block)
CC(OC(=O)c1cccc(S(=O)(=O)Nc2cccc(C(F)(F)F)c2)c1)C(=O)Nc1ccc2c(c1)OCCO2 (centres undefined)	rCAG binder 37, GRIN3A LBD mod 26, MPTP block 67 | MPTP counter 69 | rCAG bind conf 36 | dCAG dye counter 8.0
O=C(Nc1ccc(-c2ccccc2)cc1)c1ccccc1	none
Cc1ccccc1C(=O)N1CCC2CC1c1cc(Cl)ccc12 (centres undefined)	none
Cc1cccc2sc(NNC(=O)c3cc(-c4cccs4)nc4ccccc34)nc12	rCAG binder 38, MPTP block 68 | MPTP counter 87 | rCAG bind conf 36 | dCAG dye counter 16
Cc1occc1-c1nnc(SCC(=O)NC(C)(C)C)n1CC(C)C	none
CCOP(=O)(OCC)C(Nc1ccccc1)c1ccc2c(c1)OCO2 (centres undefined)	none
COC(=O)c1c(-c2ccc(OC)cc2)c2c(c3c4cc(OC)ccc4n(S(=O)(=O)c4ccc(C)cc4)c13)C(=O)N(C)C2	none (no result: FAS TE block, Myeloid diff 2, GRIN3A LBD mod, MPTP block)
CC(C)CSC1=NSC2=NC(=O)/C(=C\c3ccccc3)C(=N)N12	rCAG binder 76, MPTP block 73 | MPTP counter 91 | rCAG bind conf 39 | dCAG dye counter 9.9
Cc1ccc(-c2csc(NC(=O)CSc3nnc4c(n3)[nH]c3ccccc34)n2)cc1	rCAG binder 35, GRIN3A LBD mod 21, MPTP block 88 | MPTP counter 56 | rCAG bind conf inactive | dCAG dye counter 18
Cc1nn(C)c(C(=O)Nc2ccc3c(c2)OCO3)c1[N+](=O)[O-]	none
O=C(c1cc(COc2cccc(C(F)(F)F)c2)on1)N1CCC(Oc2cccnc2)CC1	MPTP block 59.7 | MPTP counter 82.8
Cc1cc(Sc2nc(N(C)C)nc(N(C)C)n2)nc(Cl)n1	none
COc1cc(C(=O)Nc2ccc3c(c2)CCCN3C(=O)c2ccco2)c([N+](=O)[O-])cc1OC	none
COCCn1c(SCC(=O)Nc2ccc(F)cc2)nc2c([nH]c3ccccc32)c1=O	none
CC(=O)N(C)C[C@@H]1Oc2cc(Br)ccc2S(=O)(=O)N([C@H](C)CO)C[C@@H]1C	none (no result: FAS TE block, Myeloid diff 2, GRIN3A LBD mod, MPTP block)
Cc1ccc(/C=C2/SC(=S)N(c3ccc(S(=O)(=O)Nc4nccs4)cc3)C2=O)cc1	rCAG binder 42, MPTP block 96 | MPTP counter 75 | rCAG bind conf 82 | dCAG dye counter 49
Cc1ccc(Oc2ccc(OCC(=O)Nc3ccncc3)cc2)cc1	MPTP block 108 (no result: GRIN3A LBD mod) | MPTP counter 103
O=C(CN1C(=O)NC2(CCCCCCC2)C1=O)N1CCc2ccccc2C1	none
COc1ccc(C)cc1NC(=O)c1ccccc1NS(=O)(=O)c1ccc(Cl)s1	rCAG binder 90, GRIN3A LBD mod 17, MPTP block 88 | MPTP counter 61 | rCAG bind conf 84 | dCAG dye counter 54
CCOC(=O)c1sc(NC(=O)CSc2n[nH]c(-c3ccccc3)n2)c(C#N)c1C	rCAG binder 60, GRIN3A LBD mod 27, MPTP block 100 | MPTP counter 71 | rCAG bind conf 56 | dCAG dye counter 19
O=C(NNC(=S)Nc1cccc2ccccc12)c1cccc(Br)c1	rCAG binder 66, MPTP block 68 | MPTP counter 87 | rCAG bind conf 72 | dCAG dye counter 36
CCN(CC)C(=O)c1ncn2c1C(=O)NC[C@@H]2C	none (no result: FAS TE block, Myeloid diff 2, GRIN3A LBD mod, MPTP block)
Cc1ccc(C2CC2C(=O)NNC(=S)Nc2cccc(Cl)c2)cc1 (centres undefined)	rCAG binder 52, GRIN3A LBD mod 11, MPTP block 61 | MPTP counter 70 | rCAG bind conf 51 | dCAG dye counter 19
CCCCN1CCN(C(=O)c2ccc(CNC(=O)c3cccc(Br)c3)cc2)CC1	none (no result: FAS TE block, Myeloid diff 2, GRIN3A LBD mod, MPTP block)
O=C1NC(=S)/C(=C\c2ccc(-c3ccccc3Cl)o2)S1	rCAG binder 80, MPTP block 91 | MPTP counter 37 | rCAG bind conf 67 | dCAG dye counter 34
CC(C)CSC1=NSC2=NC(=O)/C(=C\c3coc4ccccc4c3=O)C(=N)N12	rCAG binder 61, MPTP block 89 | MPTP counter 61 | rCAG bind conf 59 | dCAG dye counter 55
O=C1/C(=C\c2ccccn2)SC(=S)N1c1ccc(S(=O)(=O)Nc2nccs2)cc1	rCAG binder 65, MPTP block 70 | MPTP counter 48 | rCAG bind conf 83 | dCAG dye counter 52
Cc1cccc(C)c1-n1cccc1/C=C1/C(=N)N2C(=NC1=O)SN=C2S(C)(=O)=O	rCAG binder 88, MPTP block 67 | MPTP counter 75 | rCAG bind conf 85 | dCAG dye counter 59
CCCC(=O)OC[C@H]1CN(C2CCCC2)S(=O)(=O)c2c(Oc3ccc(F)cc3)cccc2O1	none (no result: FAS TE block, Myeloid diff 2, GRIN3A LBD mod, MPTP block)
COc1ccc(/C=C2/SC(=S)N(c3ccc(S(=O)(=O)Nc4nccs4)cc3)C2=O)cc1	rCAG binder 73, MPTP block 89 | MPTP counter 64 | rCAG bind conf 77 | dCAG dye counter 44
O=C(Nc1nncs1)c1cccc(S(=O)(=O)N2CCc3ccccc32)c1	none
CSc1ncc(Cl)c(C(=O)C(C#N)c2nc3c(C)cc(C)cc3c(=O)[nH]2)n1 (centres undefined)	rCAG binder 62, MPTP block 91 | MPTP counter 73 | rCAG bind conf 81 | dCAG dye counter 50
CCCCCCCCCCS(=O)(=O)N/N=C/c1ccc([N+](=O)[O-])cc1	rCAG binder 42, GRIN3A LBD mod 31, MPTP block 85 | MPTP counter 62 | rCAG bind conf 52 | dCAG dye counter 16
N#CC(C#N)=C(Nc1ccc(F)cc1)SCc1cccc(Br)c1	rCAG binder 47, GRIN3A LBD mod 25, MPTP block 91 | MPTP counter 89 | rCAG bind conf 51 | dCAG dye counter 16 | dCAG dye DR inactive
Cc1ccc(S(=O)(=O)NC(CCCNC(=O)OCc2ccccc2)C(=O)O)cc1 (centres undefined)	none (no result: FAS TE block, Myeloid diff 2, GRIN3A LBD mod, MPTP block)
NC(=O)c1ccc(N2CCN(c3ccccc3O)CC2)c([N+](=O)[O-])c1	none
COc1ccc(Nc2nc3ccccc3nc2NS(=O)(=O)c2cccs2)cc1	rCAG binder 42, GRIN3A LBD mod 22, MPTP block 61 | MPTP counter 64 | rCAG bind conf 74 | dCAG dye counter 36
O=C(Nc1nnc(SCc2ccccc2)s1)c1cccc([N+](=O)[O-])c1	rCAG binder 36, MPTP block 71 | MPTP counter 83 | rCAG bind conf inactive | dCAG dye counter 6.0
COc1ccc(OC)c(/C=N/NC(=O)CCc2c(C)n[nH]c2C)c1	none
